Results on 90 molecules are retold here after PubChem BioAssay AID463173 (ICCB-Longwood Screening Facility, Harvard Medical School, 2010).

In all, about 52,000 compounds went through this assay and about 4,300 (8.3%) were called active. Cut-off read from the data, not from the text of the source: active = survival mostly below about 52% (no sharp cut-off); inactive = mostly above about 56%. The list comes from a sample in which actives are over-represented; it also holds similar structures and randomly drawn compounds.

The test system of the assay is DeltatarO mutant. The assay can be described thus: growth inhibition of S. aureus wild type versus tarO mutant, primary screen, teichoic acid synthesis inhibitors, RN4220, OD600 (AID 463173). The settings on record: OD600, 18 h, hits give low values, screened at 18.75 µg/mL (by protocol).
As for `Cc1cc(Nc2ccccc2C)nc(-n2nc(C)cc2C)n1`, the survival is 83% (inactive).

`Cc1cc(C)nc(Nc2ccc(O)cc2)n1`: the survival was 91% (inactive).

On to `Cc1ccc(S(=O)(=O)N2CCCc3cc(NS(=O)(=O)c4ccc(C)c(C)c4)ccc32)cc1`, for which the survival was 67% (inactive).

On to `CCn1ccc2cc(S(=O)(=O)N3CCC(C(=O)NCc4ccc(OC)cc4)CC3)ccc21`, for which the survival was 20% (active).

Consider `COC(=O)c1cc2occc2n1Cc1nc(-c2ccc(C)cc2)oc1C`, for which the survival is 69% (inactive).

Turning to `Cn1c(=O)n(C)c2cc(/C=N/NC(N)=S)ccc21`, the survival is 98% (inactive).

On to `CCOc1ccc(S(=O)(=O)N2CCN(c3ccc(Cl)c(Cl)c3)CC2)c2ccccc12`, for which the survival is 168% (inactive).

As for `O=C(Nc1ccc(F)cc1)c1csc2c1CCCCC2`, the survival is 63% (inactive).

Turning to `COc1ccc(CC(=O)Nc2sc3c(c2C(=O)Nc2ccc(C)cc2)CCCCC3)cc1`, the survival was 131% (inactive).

As for `O=C(Nc1cccc(C(F)(F)F)c1)c1cc(-c2ccc3c(c2)OCCO3)on1`, the survival was 116% (inactive).

Turning to `CCOc1ccccc1N(CC)C(=O)c1cc2c(=O)[nH]c3ccc(C)cc3c2s1`, the survival was 74% (inactive).

Consider `COc1ccccc1-c1cc(-c2ccc(O)cc2)nc(N)c1C#N`, for which the survival is 12% (active).

Take `CSc1cccc(NC(=O)Cn2ncn3c(cc4ccccc43)c2=O)c1`: the survival was 65% (inactive).

Regarding `O=C(/C=C/c1ccccc1)Nc1nc2n(n1)C(c1ccc(F)cc1)C=C(c1ccccc1)N2` (stereo not given), the survival was 44% (active).

With `Cc1csc2nc(COC(=O)c3ccccc3NC(=O)c3ccc(F)cc3)cc(=O)n12`, the survival was 55% (inactive).

Turning to `O=C(Cn1cnc2onc(-c3ccc(F)cc3)c2c1=O)Nc1ccc(F)c(Cl)c1`, the survival is 84% (inactive).

As for `CSc1ncc2c(n1)-c1ccccc1N(Cc1ccc(Cl)cc1)S2(=O)=O`, the survival is 98% (inactive).

`N#CC1=C2SCN(C3CCCCC3)CN2C(=O)CC1c1ccc(Cl)cc1` (stereo not given): the survival is 91% (inactive).

In the case of `O=C1OC2(CCCC2)OC(=O)C1=CNc1ccccc1`, the survival was 96% (inactive).

Regarding `Cc1cc2c(cc3c(SCc4cccc(Cl)c4)nnc(C)n32)o1`, the survival is 56% (inactive).

Consider `CC(C)c1noc(-c2ccccc2OCC(=O)Nc2ccccc2[N+](=O)[O-])n1`, for which the survival was 44% (active).

In the case of `Cc1cccc(C)c1NC(=O)CCCn1c(=O)c2cccn2c2ccccc21`, the survival is 55% (inactive).

On to `Cc1ccc(-n2ncc3c(NCC(C)C)ncnc32)c(C)c1`, for which the survival was 37% (active).

For the molecule `COc1cccc(C2C=C(c3ccc(C)cc3)Nc3c(C(=O)Nc4ccc(F)cc4)cnn32)c1OC` (stereo not given), the survival was 0% (active).

As for `CCCCNc1sc(S(=O)(=O)CCC)nc1S(=O)(=O)c1ccc(C)cc1`, the survival is 86% (inactive).

`Cc1cc(Nc2ccc(C(C)C)cc2)nc(-n2nc(C)cc2C)n1`: the survival was 90% (inactive).

Turning to `CCOC(=O)c1cnn2c(C(F)(F)F)cc(-c3ccc(Br)cc3)nc12`, the survival is 102% (inactive).

Regarding `Cc1ccc2nc(Cl)c3cc(C(=O)N(C)C4CCCCC4)sc3c2c1`, the survival was 46% (inactive).

Take `CC(=O)c1cccc(Nc2ccc3cc(S(=O)(=O)N4CCCC4)ccc3n2)c1`: the survival was 101% (inactive).

On to `Cc1ccc(C)c(CN2CCCN(Cc3ccc(F)cc3)S2(=O)=O)c1`, for which the survival was -5% (active).

Turning to `Cn1cc(-c2cc3n(n2)CCC(=O)N3CCCC(=O)Nc2ccccc2Cl)c2ccccc21`, the survival was -5% (active).

As to `Cn1c(SCc2ccccc2)nnc1C1CCCN1CC(=O)N1CCN(c2ccc(F)cc2)CC1` (stereo not given), the survival was 70% (inactive).

Consider `Cc1cccc(NC(=O)CCNS(=O)(=O)c2ccc3c(c2)CCCC(=O)N3)c1C`, for which the survival was 96% (inactive).

For the molecule `COc1ccc(C2C(C(=O)Nc3ccccc3)=C(C)Nc3nc(-c4ccccc4)nn32)c(OC)c1` (stereo not given), the survival is 82% (inactive).

Regarding `CCN1CCN(c2cc(C)c3cc(NC(=O)c4cc(Cl)ccc4OC)ccc3n2)CC1`, the survival was 8% (active).

As to `CCOC(=O)c1c(NC(=O)COc2cc(C)ccc2C(C)C)sc(C)c1C`, the survival was 63% (inactive).

As for `CCn1ccc2cc(S(=O)(=O)N3CCCN(C(=O)Nc4ccc(C)cc4)CC3)ccc21`, the survival was 73% (inactive).

Regarding `O=C(c1cc2ccc3cccnc3c2[nH]1)N1CCN(c2ccccc2)CC1`, the survival was 75% (inactive).

As for `COc1ccccc1CNC(=O)c1ccc2c(c1)CCN2S(=O)(=O)c1ccccc1`, the survival is 43% (active).

`O=C(c1ccc(Cl)cc1)N1CCC(c2ccncc2)CC1`: the survival was 87% (inactive).

`CCCn1c2ccccc2c2cnn(CC(=O)NC(CCSC)C(=O)OC)c(=O)c21` (stereo not given): the survival is 124% (inactive).

As for `CCOc1ccc(NC(=O)CC2C(=O)N(c3cccc(C)c3)C(=O)N2Cc2ccco2)cc1` (stereo not given), the survival was 83% (inactive).

As for `COc1cc(OC)c(NC(=O)NCc2ccc3c(c2)CCN3C(C)=O)cc1Cl`, the survival was 124% (inactive).

`COc1ccc(CNC(=O)c2ccc3c(Cl)c4c(nc3c2)CCCC4)c(OC)c1`: the survival was 92% (inactive).

For `O=C(Nc1cccc(-c2nc3ccccc3[nH]2)c1)c1c(F)cccc1F`, the survival is 37% (active).

Consider `CCCOc1cccc(C2c3c(-c4ccccc4O)n[nH]c3C(=O)N2Cc2ccco2)c1` (stereo not given), for which the survival was 2% (active).

With `COC(=O)c1ccc(NC(=O)CCOc2ccccc2)cc1`, the survival is 69% (inactive).

For `Cc1cccc(CNC(=O)c2ccc3c(c2)N(C)CCS3)c1`, the survival is 65% (inactive).

For `CC(C)(C)OC(=O)N1CCC(c2c(C(=O)NCc3ccccc3)cnn2-c2ccc(F)cc2)CC1`, the survival is 128% (inactive).

As to `CN1CCN(C(CNC(=O)C(=O)Nc2cccc(Cl)c2)c2ccc3c(c2)OCO3)CC1` (stereo not given), the survival was 86% (inactive).

As to `COc1ccc(-n2ncc3c(NCCCOC(C)C)ncnc32)cc1`, the survival is 0% (active).

As to `CC(=O)N1CCc2cc(S(=O)(=O)NC(Cc3ccccc3)C(=O)NCc3ccccc3)ccc21` (stereo not given), the survival was 79% (inactive).

Turning to `COc1ccc(NC(=O)Cn2cc(C#N)c3ccccc32)cc1`, the survival was 67% (inactive).

Take `CCOC(=O)c1c(-c2ccc(OC)cc2)oc2ccc(OCc3ccccc3C)cc12`: the survival is 51% (inactive).

For the molecule `N#Cc1c(NC(=O)c2ccccc2)oc(-c2ccccc2)c1-c1ccccc1`, the survival was 56% (inactive).

With `COc1ccc(OCc2ccc(-c3nc(C#N)c(N4CCN(c5cccc(Cl)c5)CC4)o3)o2)cc1`, the survival is 75% (inactive).

As to `COc1ccc(CNC(=O)c2ccc(CN3C(=O)C(C)=C(c4ccc(C)cc4)S3(=O)=O)cc2)cc1`, the survival was 89% (inactive).

Regarding `CCCCN(CCCC)C1=C(C(=O)c2ccccc2)N(C)S(=O)(=O)c2ccccc21`, the survival was 72% (inactive).

With `CC(=O)Nc1ccc(S(=O)(=O)NC2(C(F)(F)F)C(=O)Nc3c2c(=O)[nH]c(=O)n3-c2ccc(C)c(C)c2)cc1` (stereo not given), the survival was 81% (inactive).

Turning to `CCOC(=O)N1CCc2c(sc(NCc3ccc(N(CC)CC)cc3)c2C(=O)Nc2cc(OC)ccc2OC)C1`, the survival was 71% (inactive).

`Cc1ccc2oc(=O)c3cnn(CC(=O)N4CCN(c5cccc(C(F)(F)F)c5)CC4)c3c2c1`: the survival is 87% (inactive).

For `CCC(C(=O)Nc1cccc(Cl)c1C)n1nc(-c2ccc(C)cc2)ccc1=O` (stereo not given), the survival was 41% (active).

On to `Cc1c(NC(=O)c2cc(-c3ccc(O)cc3)on2)c(=O)n(-c2ccccc2)n1C`, for which the survival was 169% (inactive).

Turning to `O=C(NCCc1ccccc1)c1ccc(Cn2c(=O)c3cccn3c3cccnc32)cc1`, the survival is 51% (inactive).

`CCCn1ccc2c(OCC(=O)Nc3ccccc3C(=O)OCC)cccc2c1=O`: the survival is 94% (inactive).

On to `Cc1ccc(CN2CCCn3nc(C(=O)NCc4ccc(N(C)C)cc4)cc3C2=O)cc1`, for which the survival was 80% (inactive).

On to `CNC(=O)c1c(-c2ccccc2)oc2ccc(OC)cc12`, for which the survival is 90% (inactive).

Take `CCC(C(=O)Nc1cccc(-c2nc3cccnc3s2)c1C)c1ccccc1` (stereo not given): the survival is 92% (inactive).

With `CCOc1cc(C(=O)N(Cc2nc(-c3ccc(C)cc3)no2)C(C)C)cc(OCC)c1OCC`, the survival was 50% (active).

Regarding `COC(=O)c1ccc(NC(=O)CSc2n[nH]c(CC(C)C)n2)cc1`, the survival was 36% (active).

As to `CCC(=O)OC1=C(C(C)=O)N(Cc2ccccc2)S(=O)(=O)c2ccccc21`, the survival is 62% (inactive).

Take `CCc1ccc(NC(=O)CSc2ccc(-c3cccs3)nn2)cc1`: the survival was 72% (inactive).

Turning to `CCOC(=O)c1c(C)oc2ncnc(Nc3cc(C)cc(C)c3)c12`, the survival is 94% (inactive).

With `CCCCc1c(C)nc2c(-c3ccc(Cl)cc3)c(C)[nH]n2c1=O`, the survival is -2% (active).

`COc1ccc(OCC(=O)Nc2cc(-c3nc4ccccc4o3)ccc2Cl)cc1`: the survival was 70% (inactive).

In the case of `COc1ccc(CNC(=O)C(=O)NCC(c2cccs2)S(=O)(=O)c2cccs2)cc1` (stereo not given), the survival is 89% (inactive).

With `Cc1ccc(Nc2c(-c3ccc(C)cc3)nc3cnccn23)cc1`, the survival was 35% (active).

Consider `Cc1ccc(CNC(=O)CN(c2ccc(C)cc2)S(=O)(=O)c2c(C)nn(C)c2C)cc1`, for which the survival is 73% (inactive).

With `Cc1cccc(C)c1NC(=O)Cn1cc(S(=O)(=O)Cc2ccc(F)cc2)c2ccccc21`, the survival is 78% (inactive).

Consider `Cc1ccc(C)c(CNC(=O)c2sc3ncnc(N(C)C4CCCCC4)c3c2C)c1`, for which the survival is 115% (inactive).

Turning to `O=C1C2C3C=CC(C3)C2C(=O)N1CCN1CCN(S(=O)(=O)c2ccc(Br)cc2)CC1` (stereo not given), the survival is 60% (inactive).

As for `CC(C)(C)C1CCc2c(sc(NC(=O)c3ccccc3F)c2C(=O)NCc2ccco2)C1` (stereo not given), the survival is 61% (inactive).

Regarding `COc1cccc(CNC(=O)CSc2ncc3c(n2)-c2cc(Cl)ccc2N(C)S3(=O)=O)c1`, the survival was 92% (inactive).

On to `COc1ccc(-c2c3c(=O)n(C)c(=O)n(C)c3cn2-c2cccc(N)c2)cc1`, for which the survival was 79% (inactive).

On to `CCN1C(=O)C2(c3ccccc31)c1c(oc3ccc(F)cc3c1=O)C(=O)N2CCCOC` (stereo not given), for which the survival is 64% (inactive).

As for `CCN1C(=O)/C(=C\C=C2/N(CC)c3ccc(C(=O)OC)cc3N2CC)SC1=S`, the survival is 78% (inactive).

For `CCOc1cccc(C(=O)Nc2nnc(S(=O)(=O)N(C)c3ccc(C)cc3)s2)c1`, the survival is 75% (inactive).

Turning to `COc1cc(/C=C/c2nc(C#N)c(NCCc3ccccc3)o2)cc(OC)c1OC`, the survival was 49% (inactive).

Turning to `CCc1cccc(NC(=O)CCS(=O)(=O)c2cc(Br)cc3c2N(C(C)=O)CC3)c1`, the survival is 144% (inactive).

On to `Cc1nn(-c2ccccc2)c(OC(=O)c2ccc(Cl)cc2)c1S(=O)(=O)c1ccccc1`, for which the survival was 79% (inactive).
